Measurements taken from PubChem BioAssay (NCI).
Where “and” joins values, the source holds several entries; their conditions need not be identical. Equal values may be shown once. The panel holds about 83,000 compounds, 20% with a hit somewhere; the sample as a whole holds those more often.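 Note: values are percent growth. 100 is the growth of untreated cells, values between 100 and 0 indicate rising inhibition; between -100 and 0 indicates cell death.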 The source holds several records for some structures; these can differ, active in one and inactive in another. Calls of active or inactive are those of the source.

Each compound was assayed on NCI-H460 lung (assay: NCI-60 one-dose screen, 48 h (100 = growth as untreated, 0 = no growth, -100 = all killed)). Conditions: 10 µM.
Procedure: Growth inhibition of the NCI-H460 human Non-Small Cell Lung tumor cell line is measured as a screen for anti-cancer activity. Cells are grown in 96 well plates and exposed to the test compound for 48 hours. Compounds are tested at a single concentration, which is 10^-5 M for most compounds. The reported endpoint is percent growth (GI% or GIPRCNT), where numbers from 0 - 100% represent growth inhibition, and numbers from -100% - 0 represent cell death. For example, a value of 40 represents 60% growth inhibition. A value of 0 means no net growth occurred over the course of the experiment. A value of -40 indicates 40% of cells at the beginning of the experiment died by the end of the experiment. A value of -100 means all cells are dead at the end of the experiment.
NCI-60 Human Tumor Cell Lines Screen was performed using the standard one-dose NCI protocol, which is described in more detail at https://dtp.cancer.gov/discovery_development/nci-60/default.htm.
Compounds with GIPRCNT values below 10 were considered active. Activity score was based on GIPRCNT using the following formula: […]
Score is 0 for GIPRCNT values of 100 or above, 50 for GIPRCNT values of 0, and 100 for GIPRCNT values of -100.
In the case of `CC1=C2C(=C[C@@](C)(C=O)[C@@H]2O)C(=O)[C@](C)(O)C12CC2`, the growth is reported as 5.09% (active). In the case of `C[C@@H]1CCC/C=C/[C@H]2C[C@@H](O)C[C@@H]2[C@@H](O)/C=C/C(=O)O1`, the growth is reported as 18.2% (inactive). For `CC1=C[C@H]2O[C@@H]3C[C@@H](O)[C@](C)([C@@]2(C)CC1)[C@@]31CO1`, the growth was 13.2% (inactive). `CCCCCCCCCC(=O)N[C@@](C)(CC)C(=O)N1CCC[C@H]1C(=O)N[C@@H](CC(C)C)C(=O)N[C@@](C)(CC)C(=O)N[C@@H](CCC(N)=O)C(=O)N[C@H](CCC(N)=O)C(=O)NC(C)(C)C(=O)NC(C)(C)C(=O)N[C@@H](CCC(N)=O)C(=O)N[C@H](CC(C)C)C(=O)N[C@H](CO)CC(C)C` was tested, and the growth was -77.3% (active) and -76.8% (active). For `COc1cc2c(cc1OC)[C@@H]1N(CC2)C(=O)c2ccccc2[C@@]1(C)C(=O)O`, the growth was 109% (inactive). For `CN(CCF)/N=N/c1nc[nH]c1C(N)=O`, the growth was 38.6% (inactive). `C/C=C\C(=O)O[C@@H]1CC2O[C@@H]3C=C(C)C(=O)C[C@]3(C)[C@]1(C)[C@]21CO1` was tested, and the growth was 0.808% (active). With `C=C1[C@@H](C)C2[C@H](Cc3ccccc3)NC(=O)[C@]23[C@H](OC(C)=O)/C=C/[C@@](C)(O)C(=O)[C@@H](C)C/C=C/[C@H]3[C@@H]1O` (stereo not given in full) the growth was 26.3% (inactive). In the case of `CC1=C(CN(O)C(N)=O)C2=C(C)C3(CC3)[C@](C)(O)C(=O)C2=C1`, the growth is reported as 1.16% (active). For `COc1cc2c(O[C@@H]3OC[C@H](OC(C)=O)[C@H](OC(C)=O)[C@H]3O)c3c(c(-c4ccc5c(c4)OCO5)c2cc1OC)C(=O)OC3`, the growth was 10.7% (inactive). In the case of `CCC(C)[C@H]1C(=O)O[C@H](C(C)C)C(=O)N(C)[C@@H](C(C)C)C(=O)O[C@H](C(C)C)C(=O)N(C)[C@@H](C(C)C)C(=O)O[C@H](C(C)C)C(=O)N1C` (stereo not given in full), the growth is reported as 7.94% (active). With `COc1cc2c(O[C@@H]3OC[C@H](O)[C@H](O)[C@H]3O)c3c(c(-c4ccc5c(c4)OCO5)c2cc1OC)C(=O)OC3` the growth was 71.9% (inactive). For `C/C=C/CC(C)C(O)[C@H](NC(=O)[C@@H]1CCCN1C(=O)C(C)(C)NC(=O)CCCCCCCCC)C(=O)NC(C)(C)C(=O)N[C@@H](CCC(N)=O)C(=O)N[C@H](CCC(N)=O)C(=O)NC(C)(C)C(=O)NC(C)(C)C(=O)N[C@@H](CCC(N)=O)C(=O)N[C@H](CC(C)C)C(=O)N[C@H](CO)CC(C)C` (stereo not given in full), the growth was 17.1% (inactive) and -70% (active). With `COc1cc(OC)c(S(=O)(=O)N(CCCl)CCCl)cc1C(=O)/C=C/c1ccc(Cl)cc1` the growth was 77.7% (inactive). For `NC1CCc2cc(O)c(O)cc2C1` (stereo not given), the growth was 87% (inactive). For `C/C=C/CC(C)C(O)[C@H](NC(=O)[C@@H]1CCCN1C(=O)C(C)(C)NC(=O)CCCCCCC)C(=O)N[C@@](C)(CC)C(=O)N[C@@H](CCC(N)=O)C(=O)N[C@H](CCC(N)=O)C(=O)NC(C)(C)C(=O)NC(C)(C)C(=O)N[C@@H](CCC(N)=O)C(=O)N[C@H](CC(C)C)C(=O)N[C@H](CO)CC(C)C` (stereo not given in full), the growth was 105% (inactive) and 13.1% (inactive). With `C[C@@H]1C[C@H]2C(=O)O[C@@H](C)C(NC(=O)[C@H](Cc3cc(F)cc(F)c3)NC(=O)Nc3ccc(OS(=O)(=O)F)cc3)C(=O)N3CCC[C@H]3C(=O)N3CCO[C@H](C)[C@H]3C(=O)N[C@@H](CO)C(=O)N2C1` (stereo not given in full) the growth was 17% (inactive). In the case of `CC1=C2C(=C[C@@](C)(COS(C)(=O)=O)[C@@H]2O)C(=O)[C@](C)(O)C12CC2`, the growth is reported as 7.36% (active). With `CC1=C[C@H]2O[C@@H]3C[C@H]4OC(=O)/C=C\C=C\[C@H]([C@@H](C)O)OCC[C@@H](C)[C@H](O)C(=O)OC[C@@]2(CC1)[C@]4(C)[C@]31CO1` the growth was -5.9% (active). For `CC1=C[C@H]2O[C@@H]3C[C@H]4OC(=O)/C=C\C=C\[C@H]([C@@H](C)O)OCC/C(C)=C/C(=O)OC[C@@]2(CC1)[C@]4(C)[C@]31CO1`, the growth was -7.38% (active). In the case of `COC1[C@@H]2C[C@H]3C(C)(C)O[C@@](C/C=C(/C)C(=O)O)(C2=O)[C@]32Oc3c(CC=C(C)C)c4c(c(O)c3C(=O)[C@H]12)C=CC(C)(C)O4` (stereo not given in full), the growth is reported as -55.6% (active). For `CC1=C(CN(O)C(N)=O)C2=C(C)C3(CC3)[C@@](C)(O)C(=O)C2=C1`, the growth was -11.2% (active). With `O=C(CCCc1ccc(N(CCCl)CCCl)cc1)OCc1ccccc1` the growth was 53.1% (inactive). With `CN1C(=O)[C@]23SSC1(C)C(=O)N2[C@H]1Nc2ccccc2C1([C@@]12c4ccccc4N[C@@H]1N1C(=O)C4(C)SS[C@]1(C(=O)N4C)[C@H]2O)[C@@H]3O` (stereo not given in full) the growth was -87.4% (active). `COC(=O)[C@H]1[C@@H](O)[C@@]2(O)c3c(OC)cc(OC)cc3O[C@@]2(c2ccc(OC)cc2)[C@@H]1c1ccccc1` was tested, and the growth was 2.19% (active). For `CC(C)(O)/C=C/C(=O)[C@](C)(O)[C@H]1[C@H](O)C[C@@]2(C)[C@H]3CC=C4[C@@H](C[C@H](O)C(=O)C4(C)C)[C@]3(C)C(=O)C[C@]12C`, the growth was 15.6% (inactive). In the case of `C/C=C/CC(C)C(O)[C@H](NC(=O)[C@@H]1CCCN1C(=O)C(C)(C)NC(=O)CCCCCCCCC)C(=O)N[C@@](C)(CC)C(=O)N[C@@H](CCC(N)=O)C(=O)N[C@H](CCC(N)=O)C(=O)NC(C)(C)C(=O)N[C@@](C)(CC)C(=O)N[C@@H](CCC(N)=O)C(=O)N[C@H](CC(C)C)C(=O)N[C@H](CO)CC(C)C` (stereo not given in full), the growth is reported as 106% (inactive) and -77.3% (active). In the case of `N#Cc1c(-n2c(Br)c(Br)c3cc(Br)ccc32)[nH]c2c(Br)cc(Br)cc12`, the growth is reported as -2.03% (active). For `CC(=O)O[C@@H]1[C@@H]2O[C@H]2[C@@](C)(O)C(=O)[C@@H](C)C/C=C/[C@H]2[C@@H]3O[C@]3(C)[C@@H](C)C3[C@H](Cc4ccccc4)NC(=O)[C@@]312` (stereo not given in full), the growth was 28.5% (inactive). For `CC(=O)O[C@@H]1C[C@H]2O[C@@H]3C=C(C)CC[C@]3(C)[C@]1(C)[C@]21CO1`, the growth was 6.94% (active). For `CC1=C2C(=O)[C@](C)(CO)C=C2C(=O)[C@](C)(O)C12CC2`, the growth was 5.34% (active). `COc1cc(C)c(-c2ccc(OC)c(=O)cc2C)c(OC)c1OC` was tested, and the growth was 4.53% (active) and 103% (inactive). In the case of `CC(C)=CCc1c2c(c(O)c3c1O[C@]14C(=C[C@@H]5C[C@H]1C(C)(C)O[C@@]4(C/C=C(/C)C(=O)O)C5=O)C3=O)C=CC(C)(C)O2`, the growth is reported as -67.4% (active). For `C/C=C/CC(C)C(O)[C@H](NC(=O)[C@@H]1CCCN1C(=O)C(C)(C)NC(=O)CCCCCCCCC)C(=O)N[C@@](C)(CC)C(=O)N[C@@H](CCC(N)=O)C(=O)N[C@H](CCC(N)=O)C(=O)NC(C)(C)C(=O)NC(C)(C)C(=O)N[C@@H](CCC(N)=O)C(=O)N[C@H](CC(C)C)C(=O)N[C@H](CO)CC(C)C` (stereo not given in full), the growth was -56.6% (active) and 12.7% (inactive). For `CC1=C2C(=C[C@@](C)(COC(=O)c3ccc(S(=O)(=O)F)cc3)[C@@H]2OC(=O)c2ccc(S(=O)(=O)F)cc2)C(=O)[C@](C)(O)C12CC2`, the growth was 0.279% (active). With `N#Cc1nc(-c2ccccc2)oc1N1CCC(S(=O)(=O)F)CC1` the growth was 106% (inactive). For `CC1=C2C(=C[C@@](C)(COC(=O)c3ccc(S(=O)(=O)F)cc3)[C@@H]2O)C(=O)[C@](C)(O)C12CC2`, the growth was -33.3% (active). With `CC1=C(CCC=NNC(N)=O)C2=C(C)C3(CC3)[C@@](C)(O)C(=O)C2=C1` the growth was -29.2% (active). For `COc1cccc2c1cc([N+](=O)[O-])c1c(C(=O)O)cc3c(c12)OCO3`, the growth was 105% (inactive). In the case of `Cc1ccc(CNc2nc3ccc(OC/C(=C/F)CN)cc3o2)cn1`, the growth is reported as 93.7% (inactive).
